Measurements reported in PubChem BioAssay (NCI).
This is part of a sample that, as a whole, favours compounds with a hit. Of some 83,000 tested, about 20% had one in any assay.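 A percent growth of 40 corresponds to 60% growth inhibition; 0 means no net growth; -100 means all cells died. Active threshold: below 10.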 Unmarked numbers belong to inactive results. The source made the active and inactive calls.

How the values were obtained:
Test in all cases: NCI-60 one-dose screen, 48 h (100 = growth as untreated, 0 = no growth, -100 = all killed)
Conditions in all cases: 10 µM unless noted
SR leukemia = system: SR leukemia
RPMI-8226 leukemia = system: RPMI-8226 leukemia
OVCAR-5 ovarian = system: OVCAR-5 ovarian
OVCAR-4 ovarian = system: OVCAR-4 ovarian
SK-OV-3 ovarian = system: SK-OV-3 ovarian
IGROV1 ovarian = system: IGROV1 ovarian
OVCAR-3 ovarian = system: OVCAR-3 ovarian
HS 578T breast = system: HS 578T breast
NCI/ADR-RES ovarian = system: NCI/ADR-RES ovarian
T-47D breast = system: T-47D breast
BT-549 breast = system: BT-549 breast
MDA-MB-435 melanoma = system: MDA-MB-435 melanoma
SW-620 colon = system: SW-620 colon
MCF7 breast = system: MCF7 breast
HCT-116 colon = system: HCT-116 colon
HCC-2998 colon = system: HCC-2998 colon
KM12 colon = system: KM12 colon

Compound	growth (SR leukemia)	growth (RPMI-8226 leukemia)	growth (OVCAR-5 ovarian)	growth (OVCAR-4 ovarian) [%]	growth (SK-OV-3 ovarian)	growth (IGROV1 ovarian)	growth (OVCAR-3 ovarian)	growth (HS 578T breast)	growth (NCI/ADR-RES ovarian)	growth (T-47D breast)	growth (BT-549 breast)	growth (MDA-MB-435 melanoma)	growth (SW-620 colon)	growth (MCF7 breast)	growth (HCT-116 colon)	growth (HCC-2998 colon)	growth (KM12 colon)
COc1cc(/C=C2/C=C(c3ccc(C(C)(C)C)cc3)N(CCc3ccc(S(N)(=O)=O)cc3)C2=O)cc(OC)c1OC	18.4%	-5.19% (active)	91.4%	54.7	79.9%	70.5%	48.8%	69.6%	71.8%	18.2%	48.1%	52.8%	63.3%	13.1%	23.5%	32.2%	43.8%
O=c1oc2c(Br)cc(Br)cc2cc1-c1cc(-c2ccc(-c3cc(-c4cc5cc(Br)cc(Br)c5oc4=O)nc(-c4cc5cc(Br)cc(Br)c5oc4=O)c3)cc2)cc(-c2cc3cc(Br)cc(Br)c3oc2=O)n1	92.5%	102%	109%	113	101%	106%	104%	90.7%	98.1%	98.9%	112%	114%	100%	98%	99.3%	102%	96.1%
Cn1cc(-c2nonc2-c2cn(C)c3ccc(Br)cc23)c2ccccc21	11.1%	29.6%	58.1%	55.5	37.9%	45.6%	3.66% (active)	-1.89% (active)	21%	23.6%	34%	-20.3% (active)	14.7%	15.4%	17.1%	67.9%	23.3%
COc1ccc(/C(C)=C(\c2ccc(OCCN3CCOCC3)cc2)c2ccc(OC(=O)C3CCCCC3)cc2)cc1	112%	97.9%	98.4%	111	101%	102%	97.5%	110%	102%	77.9%	112%	105%	102%	75.4%	105%	107%	98.1%
C/C=C(\C)C(=O)N[C@H]1CC[C@]2(C)C3CC[C@@]4(C)C(CC[C@@H]4C(C)N(C)C)C3CCC2[C@H]1OC(C)=O (some centres not stated)	7.3% (active)	-15.3% (active)	22%	–	-21.4% (active)	9.32% (active)	-53.9% (active)	-39.9% (active)	16.5%	-43.5% (active)	-11% (active)	-56.8% (active)	-93% (active)	-27% (active)	-83.3% (active)	-85.4% (active)	-48.1% (active)
CCCCCCNC(=O)Oc1ccc(/C(=C(/CC)Cc2ccccc2)c2ccc(OCCCN(C)C)cc2)cc1	-9.68% (active)	75.2%	90.5%	81.7	88.2%	68.1%	95.3%	86.3%	72.2%	54.4%	82.8%	87.8%	59.6%	22.9%	39.8%	–	82.4%
CCN(CC)CCCN1C(=O)c2c(c(C)c3c(oc4cc(OC)ccc43)c2C)C1=O	-4.78% (active)	91.6%	85%	111	129%	86.6%	110%	108%	96%	–	98.8%	103%	87.3%	-14.7% (active)	74.3%	–	96.9%
CCN1CCN(C(=O)[C@]23CC[C@@H](C)[C@H](C)[C@@H]2C2=CC[C@@H]4[C@@]5(C)CCC(=O)C(C)(C)[C@@H]5CC[C@@]4(C)[C@]2(C)CC3)CC1	-13.4% (active)	-34.4% (active)	-3.73% (active)	18	16.2%	14.7%	16.6%	-1.77% (active)	9.16% (active)	8.54% (active)	-26% (active)	11%	-50.4% (active)	4.77% (active)	-48.3% (active)	0.569% (active)	6.9% (active)
